# PubChem BioAssay (NCATS)
# Unmarked numbers belong to inactive results. Results filed as inconclusive are left out. This is one part of the list. The source made the active and inactive calls. Unless noted, the call rests on the fitted dose curve; in most records, active means well fitted curve in either direction with a large enough effect (not every such curve was filed as active); inconclusive means small, poorly fitted or top-dose-only effect, or another doubt; inactive means flat fitted curve, though single readings scatter.
# Experiments:
# [1] = target: Lysosomal acid glucosylceramidase (Homo sapiens) (UniProt P04062); assay: Glucocerebrosidase-p2 (AID 348; in the data active means potency below about 10 µM; further: potency means the concentration at half of the fitted maximal effect); details: purified GBA, blue fluorogenic substrate, 40 min
# Method in brief: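 Compounds titrated from 0.6 nM upwards against 0.2 nM enzyme in pH 5.9 citric acid/KH2PO4, taurocholate, tween-20; blue fluorogenic substrate 80 uM, 40 min room temperature, stopped and read Ex 365/Em 440 for AC50.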
# [2] = AP1 Signaling Pathway (AID 357); details: ME-180 AP-1-bla reporter, EGF-induced, beta-lactamase ratio, 5 h; at 7.69 µM (top of the series) unless noted; further: on the % scale 0 is the no-effect control and ±100 the full control effect
# Method in brief: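 ME-180 cells with beta-lactamase reporter under AP-1 response element, stimulated with EC50 EGF; compounds tested in titration series, 5 h at 37 °C. CCF4 substrate added 2.5 h at room temperature; 460/530 nm emission ratio gave %activity and AC50.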
# [3] = target: Cytochrome P450 1A2 (Homo sapiens) (UniProt P05177); assay: p450-cyp1a2 (AID 410; calls by dose curve; further: potency means the concentration at half of the fitted maximal effect;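 on activity change, negative = inhibition: -100% = full effect of reference inhibitor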)
# Method in brief: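 20nM CYP1A2 with 100uM Luciferin-ME (at Km) in 100mM KPO4; compound preincubated 10 min, NADPH regeneration added, 60 min at room temperature. Luciferin quantified by luminescence after detection reagent; normalized to 57 uM furafylline.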
# [4] = NFAT Signaling Pathway (AID 444); details: Jurkat NFAT-bla M1, carbachol, beta-lactamase ratio, 5 h; at 7.69 µM (top of the series) unless noted;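 further: carbachol stimulus at about its EC50 of 1 µM final; on the % scale 0 is the no-effect control and ±100 the full control effect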
# Method in brief: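 Jurkat cells with NFAT-driven β-lactamase reporter and co-expressed M1 receptor, stimulated with carbachol (final 1 uM, ~EC50), compound titration, 5 h at 37 °C. CCF4 loaded 1 h at RT; 460/530 nm ratio gave %activity and AC50.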
# [5] = Stat Signaling Pathway (AID 446); details: ME-180 SIE beta-lactamase reporter, IL-6 stimulated, 5 h; at 7.69 µM (top of the series) unless noted;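 further: ME-180 cervical cancer cells given 40 pM IL-6 alongside compound; SIE-controlled beta-lactamase reporter measured as 460/530 nm FRET emission ratio; on the % scale 0 is the no-effect control and ±100 the full control effect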
# Method in brief: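 ME-180 SIE-bla cells; overnight plating; cpd + IL-6 40 pM, 5 h, 37 C; LiveBLAzer 2.5 h RT; 460/530 nm emission ratio. Normalized to 300 pM IL-6 and 125 nM JAK inhibitor controls.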
# [6] = target: Glucocorticoid receptor (Homo sapiens) (UniProt P04150); assay: GR-GFP Redistribution (AID 450;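 active means compounds whose dose series gives a full or clear partial fitted curve of increased nuclear translocation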; further: potency means the concentration at half of the fitted maximal effect); details: U2OS GR-GFP nuclear translocation, laser cytometry, 2 h
# [7] = target: Glucocorticoid receptor (Homo sapiens) (UniProt P04150); assay: GR-EFC Redistribution (AID 451; calls by dose curve; further: potency means the concentration at half of the fitted maximal effect); details: CHO-K1 GR-EFC translocation, beta-gal luminescence, 2 h
# Method in brief: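 CHO-K1 cells expressing nuclear EA and GR-ED fragments of b-gal; compounds titrated up to 46 uM final, 2 h at 37 C. GR nuclear translocation read as complemented b-gal luminescence after 1 h RT detection.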
# [8] = target: Mitogen-activated protein kinase 10 (Mus musculus) (UniProt Q61831); assay: JNK3 AlphaScreen Assay (AID 530);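 further: kinase came from lysate of stimulated human HepG2 cells; signal reports phosphorylation of biotinylated GST-cJun 1-79 at Ser73 with 10 µM ATP; on the % scale 0 is the no-effect control and ±100 the full control effect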
# Method in brief: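 Pre-activated (IL-1β/TNFα) JNK3 in HepG2 lysates phosphorylates biotin-GST-cJun(1-79), 10 uM ATP; anti-phospho-cJun(Ser73) AlphaScreen read at room temperature, pH 7.6 Tris buffer. Compounds pre-incubated 15 min as titrations.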
# [9] = target: Fructose-bisphosphate aldolase A (Oryctolagus cuniculus) (UniProt P00883); assay: qHTS Assay for Inhibitors of Fructose-1,6-bisphosphate Aldolase from Giardia Lamblia: Rabbit FBPA Selectivity (AID 2794; active means well fitted inhibition curve with a large enough effect; further: on the % scale 0 is the no-effect control and ±100 the full control effect; nearly all actives have a fitted effect of over 60% in size)
# Method in brief: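 Glyceraldehyde-3-phosphate-coupled detection measures rabbit Class I aldolase turnover via AmpLite Red fluorescence. Compounds (final up to 57.5 uM) preincubated 10 min; signal read 20 min post-substrate at RT.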
# Glucocorticoid receptor (Homo sapiens), sequence (P04150 whole entry, looked up, the tested form may be a part): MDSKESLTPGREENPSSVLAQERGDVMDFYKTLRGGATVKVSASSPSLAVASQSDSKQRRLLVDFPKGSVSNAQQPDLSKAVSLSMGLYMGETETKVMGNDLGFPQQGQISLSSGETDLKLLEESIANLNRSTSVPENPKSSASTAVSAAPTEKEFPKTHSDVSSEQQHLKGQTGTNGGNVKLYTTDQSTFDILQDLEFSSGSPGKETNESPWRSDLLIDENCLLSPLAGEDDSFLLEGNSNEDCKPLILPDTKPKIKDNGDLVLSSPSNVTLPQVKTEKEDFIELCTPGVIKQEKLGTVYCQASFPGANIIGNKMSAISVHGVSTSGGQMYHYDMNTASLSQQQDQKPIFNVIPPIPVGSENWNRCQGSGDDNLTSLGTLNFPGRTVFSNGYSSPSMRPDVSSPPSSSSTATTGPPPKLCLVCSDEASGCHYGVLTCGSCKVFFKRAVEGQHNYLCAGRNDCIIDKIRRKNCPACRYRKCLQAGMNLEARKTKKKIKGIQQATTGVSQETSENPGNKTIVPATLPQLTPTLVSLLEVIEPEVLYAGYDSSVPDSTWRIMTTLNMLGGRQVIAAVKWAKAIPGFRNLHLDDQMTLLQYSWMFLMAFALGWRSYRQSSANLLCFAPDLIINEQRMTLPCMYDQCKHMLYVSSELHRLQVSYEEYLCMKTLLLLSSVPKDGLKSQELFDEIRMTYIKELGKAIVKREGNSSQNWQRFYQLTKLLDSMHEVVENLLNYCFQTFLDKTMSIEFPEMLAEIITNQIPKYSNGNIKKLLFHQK
# Cytochrome P450 1A2 (Homo sapiens), sequence (P05177 whole entry, looked up): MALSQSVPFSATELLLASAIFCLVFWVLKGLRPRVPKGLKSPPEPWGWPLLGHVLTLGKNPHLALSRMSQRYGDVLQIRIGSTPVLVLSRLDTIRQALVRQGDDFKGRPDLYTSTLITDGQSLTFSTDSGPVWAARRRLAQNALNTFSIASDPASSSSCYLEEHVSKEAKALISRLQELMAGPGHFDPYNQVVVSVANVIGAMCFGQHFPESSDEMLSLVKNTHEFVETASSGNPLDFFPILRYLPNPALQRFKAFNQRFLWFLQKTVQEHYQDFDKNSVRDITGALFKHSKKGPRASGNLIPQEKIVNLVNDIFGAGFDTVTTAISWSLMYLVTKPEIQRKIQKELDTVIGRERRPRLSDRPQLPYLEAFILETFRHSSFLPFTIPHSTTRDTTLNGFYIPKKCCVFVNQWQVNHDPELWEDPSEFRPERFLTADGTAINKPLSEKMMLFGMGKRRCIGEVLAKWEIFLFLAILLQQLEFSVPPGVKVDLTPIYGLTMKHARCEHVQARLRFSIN
# Lysosomal acid glucosylceramidase (Homo sapiens), sequence (P04062 whole entry, looked up): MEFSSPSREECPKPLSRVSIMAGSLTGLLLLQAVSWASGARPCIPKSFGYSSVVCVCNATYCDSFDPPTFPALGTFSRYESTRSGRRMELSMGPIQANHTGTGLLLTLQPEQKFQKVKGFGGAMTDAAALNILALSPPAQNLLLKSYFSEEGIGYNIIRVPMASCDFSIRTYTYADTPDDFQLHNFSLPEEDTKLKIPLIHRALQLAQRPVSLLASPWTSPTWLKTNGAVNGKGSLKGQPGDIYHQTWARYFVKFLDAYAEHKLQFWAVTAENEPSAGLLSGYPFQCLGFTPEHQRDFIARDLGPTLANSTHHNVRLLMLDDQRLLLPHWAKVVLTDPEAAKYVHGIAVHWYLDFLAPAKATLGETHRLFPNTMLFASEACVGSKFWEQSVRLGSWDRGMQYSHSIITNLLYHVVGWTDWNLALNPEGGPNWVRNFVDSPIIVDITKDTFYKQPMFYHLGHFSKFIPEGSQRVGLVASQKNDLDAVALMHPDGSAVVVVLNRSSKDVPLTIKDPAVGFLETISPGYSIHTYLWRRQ
# Fructose-bisphosphate aldolase A (Oryctolagus cuniculus), sequence (P00883 whole entry, looked up): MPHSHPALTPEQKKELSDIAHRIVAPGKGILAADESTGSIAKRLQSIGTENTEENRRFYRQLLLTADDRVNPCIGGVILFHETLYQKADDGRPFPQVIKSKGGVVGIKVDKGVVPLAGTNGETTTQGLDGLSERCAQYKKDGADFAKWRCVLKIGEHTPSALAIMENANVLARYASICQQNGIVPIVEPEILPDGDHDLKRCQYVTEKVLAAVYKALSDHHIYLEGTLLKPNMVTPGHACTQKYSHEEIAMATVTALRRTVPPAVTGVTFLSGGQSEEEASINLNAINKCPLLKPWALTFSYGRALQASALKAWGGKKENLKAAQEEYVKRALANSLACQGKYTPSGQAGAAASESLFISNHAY
smiles,measurement,setting,value
NCCNC(=S)S,Potency,[1],9.83 µM (active)
same,"activity change, negative = inhibition",[2],3.85%
same,"activity change, negative = inhibition",[3],-13.2% [at 2.29 µM]
same,"activity change, negative = inhibition",[4],-0.808%
same,"activity, negative = inhibition",[5],-0.434%
same,Potency,[6],> 46 µM
same,Potency,[7],> 9.22 µM
same,Potency,[8],inactive
COc1ccc(-n2c(=O)c(C)nc3cnc(Nc4cccc(OC)c4)nc32)cc1,Potency,[1],> 11.4 µM
same,"activity change, negative = inhibition",[2],-25.7%
same,Potency,[3],15.8 µM (active)
same,"activity change, negative = inhibition",[4],10.5%
same,"activity, negative = inhibition",[5],-24.1%
same,Potency,[6],> 9.22 µM
same,Potency,[7],> 46 µM
same,Potency,[8],inactive
CN1CCN(CCCCOc2ccccc2-c2ccccc2)CC1,outcome,[9],inactive
COc1ccc(OC)c(Nc2nc(-c3ccc(O)c(O)c3)cs2)c1,outcome,[9],inactive
